# rCAG binder: molecules binding r(CAG) RNA repeats; r(CAG) RNA repeat, TO-PRO-1 dye displacement fluorescence; 1.3% of 370,000 active; inhibition, % at 3 µM;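 active = inhibition above the plate cutoff, the mean of all test compounds on that plate plus 3 SD, cut at about 35% in these data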;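 also: 0% = DMSO alone and 100% = 100 µM mitoxantrone as full dye displacement; higher means more dye released from RNA so lower well fluorescence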
# PG9 binder: PG9 antibody binding by small molecule | TR-FRET gp120-PG9 antibody binding | 0.43% of 360,000 active | inhibition, % at 6.7 µM; in the data active = inhibition above about 8.5%
# LEDGF integ inh: blocks HIV-1 LEDGF/p75-dependent DNA integration | TR-FRET IN-LEDGF/p75 DNA integration, Eu/Cy5 | inhibition, % at 3.7 µM | 0.64% of 370,000 active;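 active = inhibition above the screen-wide mean plus 3 SD, cut at about 13% in these data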;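 also: signal is the Cy5 over europium emission ratio at 671 and 618 nm; 0% = plate median of compound wells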
# DNMT1 inh: inhibitors of human DNMT1; P26358; inhibition (reported as % activation of signal), % at 10 µM; DNMT1 molecular beacon, Hinp1I cleavage, fluorescence; AID 588458; 0.83% of 360,000 active; in the data active = inhibition above about 50%
# UHRF1 MBD2 ctr: human UHRF1 methylated DNA binding inhibitors; Q96T88; UHRF1 binding to methylated oligo, TR-FRET; inhibition, % at 4.4 µM; 0.75% of 370,000 active; in the data active = inhibition above about 21%;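 also: UHRF1 SRA domain binding a hemimethylated CpG hairpin DNA probe; 0% = median of test compound wells and 100% = reference inhibitor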
# MBD2 DNA inh: blocks human MBD2 binding to methylated DNA; 0.31% of 370,000 active; inhibition, % at 4.4 µM; AID 686964; TR-FRET, MBD2 binding to methylated oligonucleotide; Q9UBB5; in the data active = inhibition above about 13%
# PG9 bind confirm: confirmation of small molecules binding HIV-1 gp120 antibody PG9; shares compounds with PG9 binder; TR-FRET PG9 antibody binding, biochemical; inhibition, % at 6.7 µM; 90% of 1,500 active; AID 651571; in the data active = inhibition above about 9%
# PGV04 Ab binding: counter-screen for PG9 binders: binding control antibody PGV04; inhibition, % at 6.7 µM; shares compounds with PG9 binder; AID 651604; 95% of 1,500 active; TR-FRET PGV04 antibody-gp120 binding, biochemical; in the data active = inhibition above about 9.5%
# The depositor's hits bear a star; · = no result shown; ! = not confirmed by another sample. Only some compounds are listed: those with a hit (about 3.5% of all), similar ones and a draw of the others.
SMILES,rCAG binder,PG9 binder,LEDGF integ inh,DNMT1 inh,UHRF1 MBD2 ctr,MBD2 DNA inh,PG9 bind confirm,PGV04 Ab binding
Cc1nn(-c2ccc(N3CCOCC3)nn2)c(C)c1CCC(=O)NCc1ccccc1F,-7.2,1.9,-1.1,1.9,5.2,6.8,·,·
O=C(CCc1nc2sc3c(c2c(=O)[nH]1)CCCC3)Nc1cccc(Cl)c1,11.7,36.0*,3.5,6.4,-2.5,-11.7,27.5*,37.6*
CCOc1ccc(S(=O)(=O)Nc2cccc(Cl)c2)cc1,5.9,2.0,0.7,-4.1,0.1,0.3,·,·
O=C(COC(=O)c1ccccc1-n1cnnn1)c1ccc(Br)cc1,3.0,10.3*,-6.7,-1.4,0.2,-1.3,10.7*,16.2*
CN1CCc2cccc3c2[C@H]1Cc1ccc(O)c(O)c1-3,13.3,10.6*!,12.4,9.8,14.5,4.2,12.3*,15.3*
O=C1/C(=C\c2ccc(Br)cc2)SC(=S)N1NS(=O)(=O)c1ccccc1,5.7,0.8,1.0,8.5,4.1,1.0,·,·
O=C(c1cc2cc(Br)ccc2[nH]1)N1CCc2ccccc21,6.2,15.1*,0.2,1.6,-2.7,0.0,22.2*,46.3*
COc1ccccc1C(=O)Nc1nc2ccc(S(C)(=O)=O)cc2s1,1.2,18.9*,-3.5,-0.3,1.2,-0.7,26.9*,36.8*
CCN(CC(=O)Nc1ccc(NC(C)=O)cc1)C(=O)CSc1ncnc2sc(C)c(C)c12,4.7,11.3*,0.8,0.6,-1.9,0.6,6.9,24.4*
CC1Cc2ccccc2N1C(=O)COC(=O)c1cc(Br)ccc1O (stereo unspecified),-0.2,19.9*,-2.5,-0.6,0.6,-0.3,6.3,8.4
COc1ccc2cc(C#N)c(SCC(=O)Nc3nonc3C)nc2c1,4.5,24.7*,-0.1,4.0,-3.6,1.6,33.5*,62.0*
CCOc1ccc(C2C(C(=O)c3ccco3)=C(O)C(=O)N2CCCn2ccnc2)cc1 (stereo unspecified),4.0,8.4,0.7,-7.8,-2.8,0.6,·,·
O=C(COc1ccccc1)Nc1nc2cc3c(cc2s1)OCO3,4.7,20.6*,1.6,14.6,-14.8,-3.3,33.2*,46.2*
Cc1cc(O)cc(O)c1/C=N/NC(=O)c1ccc2c(c1)OCCO2,4.9,-0.6,-5.9,0.5,-2.4,-4.5,·,·
CCOc1cc(OCC)cc(C(=O)NCc2ccco2)c1,-2.8,8.9*,-0.8,7.6,0.7,-5.4,4.6,5.5
CCN1C[C@@H]2[C@@H]3C(=O)N(C)C(=O)[C@@H]3[C@](Cc3ccccc3)(C1=O)N2C(=O)c1ccc(Br)cc1,-5.8,3.2,-0.8,5.5,-0.9,-0.4,·,·
CCCCn1c(SCC(=O)c2ccc(OCC)cc2)nc2cc(S(N)(=O)=O)ccc21,8.5,19.0*,-1.2,-13.9,-2.3,-0.8,22.1*,35.3*
CCc1nnc(NC(=O)CSc2nc3cc4c(cc3cc2C)OCCO4)s1,2.8,11.8*,-1.4,26.0,-0.9,3.6,24.6*,42.8*
COc1ccc(C(C(=O)NC(C)(C)C)n2c(-c3ccc(C(F)(F)F)cc3)nc3ccccc32)cc1 (stereo unspecified),2.4,1.4,-4.3,·,2.6,3.4,·,·
Cc1cc(-n2c(C)cc(C(=O)COc3ccc(Cl)cc3C(N)=O)c2C)no1,5.9,11.2*,-8.8,-7.1,1.4,-4.0,20.5*,34.1*
O=C(COC(=O)c1n[nH]c2ccccc12)Nc1ccccc1F,3.2,-0.7,1.4,-0.1,0.2,-6.0,·,·
N#Cc1c(-c2ccncc2)cc(-c2ccc(F)cc2)nc1N,5.1,33.5*,-1.5,0.6,0.1,4.4,8.9*,25.8*
CCCOc1ccc(-c2cc(C(F)(F)F)c(C#N)c(SCC(=O)O)n2)cc1,20.9,-0.6,4.0,-1.2,6.0,5.4,·,·
CC(=O)Nc1ccc(S(=O)(=O)Nc2ccccc2C(=O)NCc2cccnc2)cc1,2.6,1.7,-1.6,2.2,1.3,-1.7,·,·
C[C@@H]1OC(C2CCCCC2)N(C)[C@H]2C[C@H]3c4[nH]c5cccc(-c6cccc(F)c6)c5c4CCN3C(=O)[C@@H]12 (stereo partly specified),13.4,·,6.2,·,-7.1,-1.8,·,·
SMILES,rCAG binder,PG9 binder,LEDGF integ inh,DNMT1 inh,UHRF1 MBD2 ctr,MBD2 DNA inh,PG9 bind confirm,PGV04 Ab binding
O[C@H](COc1ccc(OC(F)(F)F)cc1)CN1CCC(C(O)(c2ccccc2)c2ccccc2)CC1,0.9,·,2.5,·,-0.5,5.5,·,·
CSc1nc(SC(C)C(=O)O)c2c3c(sc2n1)COC(C)(C)C3 (stereo unspecified),10.7,9.0*,-1.9,-1.0,-1.1,2.4,21.5*,30.4*
COc1ccc2c(-c3ccccc3)cc(SCC(=O)NC(N)=O)nc2c1,0.8,17.1*,-3.9,16.3,5.5,0.1,28.1*,64.9*
CCOc1ccc(N(CC(=O)NCc2ccc(F)cc2)C(=O)c2snc(C(N)=O)c2N)cc1,5.8,9.4*,-1.1,-0.3,-0.3,-5.9,17.9*,25.3*
Cc1ccc(/C=N/N=C2/NC(=O)C(CC(=O)Nc3ccc(Cl)cc3)S2)o1 (stereo unspecified),7.2,1.0,-0.7,-5.2,0.7,0.6,·,·
O=C(CNC(=O)Cn1cnc2sc3c(c2c1=O)CCCC3)NCc1ccccn1,-2.8,-1.0,0.7,4.7,1.0,-2.7,·,·
CC(C)(C)NC(=O)C(c1ccc(C#N)cc1)n1c(=O)c(-c2cc3ccccc3[nH]2)nc2ccccc21 (stereo unspecified),15.1,2.0,-2.9,·,-2.2,-4.3,·,·
COc1ccc(C2/C(=C(/O)c3ccc4c(c3)CC(C)O4)C(=O)C(=O)N2CCCn2ccnc2)cc1OC (stereo unspecified),5.6,0.6,-0.7,0.0,-9.1,-2.4,·,·
COc1ccccc1C(=O)Nc1nnc(S(=O)(=O)N2CCCCC2)s1,13.7,36.5*,-7.6,1.8,3.8,0.2,35.5*,42.4*
COc1ccc(C(=O)N/N=C/c2c[nH]c3ccccc23)cc1,1.9,-3.9,-3.9,0.1,0.5,2.7,·,·
Cc1ccc(NC(=O)COC(=O)c2ccc(-n3cccn3)cc2)cc1C,1.2,13.0*,0.8,27.3,0.7,-5.3,18.1*,28.7*
Cc1sc2ncnc(SCC(=O)NC(=O)c3cccn3C)c2c1C,7.4,53.4*,0.3,2.1,-1.7,-2.4,55.1*,65.9*
COc1ccc(NC(=O)CN(C)C(=O)c2oc3c(ccc4ccccc43)c2C)cc1,7.2,-2.9,4.6,-11.6,-0.4,-1.8,·,·
COc1ccc(N2CCN(C(=O)C3CCCN(S(=O)(=O)c4ccc5c(c4)oc(=O)n5C)C3)CC2)cc1 (stereo unspecified),1.4,-2.8,-6.7,-1.0,2.2,3.1,·,·
Cc1nonc1NC(=O)CSc1nc2c(C)cccc2cc1C#N,15.8,9.8*,-1.8,3.4,0.1,-0.4,42.4*,66.0*
CCc1cc2cc(C(=O)Nc3ccc(C)cc3)sc2s1,4.9,31.3*,0.2,0.2,-0.2,-3.9,29.2*,35.7*
